Test results published in article PMC7862700, “An all-to-all approach to the identification of sequence-specific readers for epigenetic DNA modifications on cytosine”.

Key:
Experiment in all cases: DAPPL (digital affinity profiling via proximity ligation, sequencing); 10 mM Tris-HCl pH 7.5, 50 mM NaCl, 1 mM DTT, 4% glycerol, room temperature, 30 min; GST-TFs on glutathione beads, 16-mer random dsDNA library, 0.1% formaldehyde crosslink after washing; high values mean tight binding
[1] = molecular target: T1, FLI1 (Homo sapiens, UniProt Q01543 1-452); settings: protein: recombinant; tags: N-terminal GST; dsDNA, one strand shown
T1 sequence: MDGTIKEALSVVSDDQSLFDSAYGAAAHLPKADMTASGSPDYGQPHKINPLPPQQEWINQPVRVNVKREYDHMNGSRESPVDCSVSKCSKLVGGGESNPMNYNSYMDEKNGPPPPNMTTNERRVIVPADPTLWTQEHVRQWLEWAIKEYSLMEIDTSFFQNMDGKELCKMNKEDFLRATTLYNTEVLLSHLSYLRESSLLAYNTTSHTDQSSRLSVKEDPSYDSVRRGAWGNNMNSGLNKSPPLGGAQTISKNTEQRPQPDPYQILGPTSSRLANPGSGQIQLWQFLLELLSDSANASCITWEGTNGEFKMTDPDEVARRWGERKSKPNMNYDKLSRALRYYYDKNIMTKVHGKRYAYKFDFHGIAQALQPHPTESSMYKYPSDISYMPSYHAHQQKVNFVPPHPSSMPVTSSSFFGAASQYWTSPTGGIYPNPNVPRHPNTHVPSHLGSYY
Outline: (§1)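 The binding signal reported is, for every hexamer, its read frequency for a factor over its read frequency for the tag-only sample. Reads came from pools of yeast-expressed, GST-fused human transcription factors on glutathione beads, barcoded with DNA and mixed with that sample, which were incubated with 200 nmole of a random double-stranded 16-mer DNA library in Tris/NaCl/DTT/glycerol buffer at room temperature for 30 min. After washing, the pools were crosslinked with 0.1% formaldehyde, proximity-ligated with BsaI/T4 ligase for 1 h at 37 °C, PCR-amplified and sequenced on an Illumina NextSeq500.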

[2] = molecular target: T2, ELK1 (Homo sapiens, UniProt P19419 1-428); settings: protein: recombinant; tags: N-terminal GST; dsDNA, one strand shown
T2 sequence: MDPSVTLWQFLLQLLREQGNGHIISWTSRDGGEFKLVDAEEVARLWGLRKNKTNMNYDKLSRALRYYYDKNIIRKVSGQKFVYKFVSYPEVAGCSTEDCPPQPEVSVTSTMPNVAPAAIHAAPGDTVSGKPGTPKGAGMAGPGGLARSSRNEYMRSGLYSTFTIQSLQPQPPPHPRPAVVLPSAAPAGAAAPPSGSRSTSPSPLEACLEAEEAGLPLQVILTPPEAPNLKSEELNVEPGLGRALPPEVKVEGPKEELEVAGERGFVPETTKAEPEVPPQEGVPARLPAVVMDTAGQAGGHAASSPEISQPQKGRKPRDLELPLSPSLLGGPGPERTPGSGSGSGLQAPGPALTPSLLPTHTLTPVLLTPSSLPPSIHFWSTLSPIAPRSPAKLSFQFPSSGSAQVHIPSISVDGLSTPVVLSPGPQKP
Outline: as §1

[3] = molecular target: T3, GABPA (Homo sapiens, UniProt Q06546 1-454); settings: protein: recombinant; tags: N-terminal GST; dsDNA, one strand shown
T3 sequence: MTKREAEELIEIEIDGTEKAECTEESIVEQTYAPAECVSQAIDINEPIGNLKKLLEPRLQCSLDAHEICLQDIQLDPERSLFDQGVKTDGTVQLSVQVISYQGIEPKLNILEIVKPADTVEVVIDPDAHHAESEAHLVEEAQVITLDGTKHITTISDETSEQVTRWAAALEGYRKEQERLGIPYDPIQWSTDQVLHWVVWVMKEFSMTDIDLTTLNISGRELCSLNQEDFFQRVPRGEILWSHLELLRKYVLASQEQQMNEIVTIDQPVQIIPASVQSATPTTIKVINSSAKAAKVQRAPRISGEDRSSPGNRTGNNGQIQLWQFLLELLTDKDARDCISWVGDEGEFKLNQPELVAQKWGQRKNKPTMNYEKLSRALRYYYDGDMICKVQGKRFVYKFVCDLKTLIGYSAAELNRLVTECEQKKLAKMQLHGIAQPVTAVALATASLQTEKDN
Outline: as §1

[4] = molecular target: T4, ERG (Homo sapiens, UniProt P11308 1-479); settings: protein: recombinant; tags: N-terminal GST; dsDNA, one strand shown
T4 sequence: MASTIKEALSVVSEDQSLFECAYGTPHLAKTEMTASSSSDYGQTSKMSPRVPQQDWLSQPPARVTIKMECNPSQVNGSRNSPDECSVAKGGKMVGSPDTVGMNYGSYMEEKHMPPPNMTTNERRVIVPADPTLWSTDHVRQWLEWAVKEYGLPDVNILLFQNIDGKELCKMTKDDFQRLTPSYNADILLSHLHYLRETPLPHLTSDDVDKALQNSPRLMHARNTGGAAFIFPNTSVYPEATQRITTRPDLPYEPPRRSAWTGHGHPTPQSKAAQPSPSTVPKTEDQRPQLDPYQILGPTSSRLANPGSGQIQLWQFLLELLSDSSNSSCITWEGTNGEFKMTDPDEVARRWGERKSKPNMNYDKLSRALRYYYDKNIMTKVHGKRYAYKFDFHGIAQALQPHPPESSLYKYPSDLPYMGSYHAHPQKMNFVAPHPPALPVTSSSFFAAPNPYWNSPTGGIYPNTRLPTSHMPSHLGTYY
Outline: as §1

[5] = molecular target: ELF1 (Homo sapiens, UniProt P32519 1-619); settings: protein: recombinant; tags: N-terminal GST; dsDNA, one strand shown
Outline: as §1

[6] = molecular target: T5, EHF (Homo sapiens, UniProt Q9NZC4 1-300); settings: protein: recombinant; tags: N-terminal GST; dsDNA, one strand shown
T5 sequence: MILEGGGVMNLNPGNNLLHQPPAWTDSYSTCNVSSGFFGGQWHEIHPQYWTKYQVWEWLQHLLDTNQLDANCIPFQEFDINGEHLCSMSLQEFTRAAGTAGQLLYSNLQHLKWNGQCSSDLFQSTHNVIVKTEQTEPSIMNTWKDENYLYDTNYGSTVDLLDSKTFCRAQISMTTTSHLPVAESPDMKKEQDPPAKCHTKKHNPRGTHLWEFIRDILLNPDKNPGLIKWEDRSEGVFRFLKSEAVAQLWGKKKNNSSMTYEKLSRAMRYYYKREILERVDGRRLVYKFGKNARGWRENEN
Outline: as §1

[7] = molecular target: SPI1 (Homo sapiens, UniProt P17947 1-270); settings: protein: recombinant; tags: N-terminal GST; dsDNA, one strand shown
Outline: as §1

[8] = molecular target: SPIB (Homo sapiens, UniProt Q01892 1-262); settings: protein: recombinant; tags: N-terminal GST; dsDNA, one strand shown
Outline: as §1

[9] = molecular target: T6, ELK3 (Homo sapiens, UniProt P41970 1-407); settings: protein: recombinant; tags: N-terminal GST; dsDNA, one strand shown
T6 sequence: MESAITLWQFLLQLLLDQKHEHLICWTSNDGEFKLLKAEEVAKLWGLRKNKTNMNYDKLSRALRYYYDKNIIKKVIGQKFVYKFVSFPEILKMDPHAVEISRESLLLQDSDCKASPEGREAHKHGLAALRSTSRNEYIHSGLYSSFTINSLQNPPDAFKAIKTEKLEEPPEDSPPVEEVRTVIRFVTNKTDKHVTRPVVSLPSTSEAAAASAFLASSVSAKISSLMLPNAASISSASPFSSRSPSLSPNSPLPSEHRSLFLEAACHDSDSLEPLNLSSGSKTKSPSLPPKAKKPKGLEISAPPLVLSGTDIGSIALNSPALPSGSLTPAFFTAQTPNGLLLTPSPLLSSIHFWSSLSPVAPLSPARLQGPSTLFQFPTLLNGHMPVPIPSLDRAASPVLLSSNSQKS
Outline: as §1

[10] = molecular target: T7, FEV (Homo sapiens, UniProt Q99581 1-238); settings: protein: recombinant; tags: N-terminal GST; dsDNA, one strand shown
T7 sequence: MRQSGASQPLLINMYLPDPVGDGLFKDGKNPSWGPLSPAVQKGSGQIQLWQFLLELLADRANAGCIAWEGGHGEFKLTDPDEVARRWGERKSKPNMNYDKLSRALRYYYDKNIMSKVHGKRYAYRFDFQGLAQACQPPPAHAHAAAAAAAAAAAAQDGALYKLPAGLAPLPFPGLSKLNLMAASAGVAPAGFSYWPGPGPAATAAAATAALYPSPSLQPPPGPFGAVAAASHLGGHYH
Outline: as §1

[11] = molecular target: ETV5 (Homo sapiens, UniProt P41161 1-510); settings: protein: recombinant; tags: N-terminal GST; dsDNA, one strand shown
Outline: as §1

[12] = molecular target: HSF1 (Homo sapiens, UniProt Q00613 1-529); settings: protein: recombinant; tags: N-terminal GST; chain copies: 3; dsDNA, one strand shown
Outline: as §1

[13] = molecular target: T8, SPIC (Homo sapiens, UniProt Q8N5J4 1-248); settings: protein: recombinant; tags: N-terminal GST; dsDNA, one strand shown
T8 sequence: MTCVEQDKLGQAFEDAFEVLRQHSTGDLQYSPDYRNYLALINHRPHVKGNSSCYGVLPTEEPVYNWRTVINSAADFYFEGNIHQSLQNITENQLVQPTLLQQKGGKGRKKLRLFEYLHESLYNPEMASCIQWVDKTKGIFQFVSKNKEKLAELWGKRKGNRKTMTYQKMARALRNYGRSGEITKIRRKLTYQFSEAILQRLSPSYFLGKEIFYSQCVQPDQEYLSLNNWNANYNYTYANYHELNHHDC
Outline: as §1

[14] = molecular target: ELF4 (Homo sapiens, UniProt Q99607 1-663); settings: protein: recombinant; tags: N-terminal GST; dsDNA, one strand shown
Outline: as §1

[15] = molecular target: T9, ELK4 (Homo sapiens, UniProt P28324-2 1-405); settings: protein: recombinant; tags: N-terminal GST; dsDNA, one strand shown
T9 sequence: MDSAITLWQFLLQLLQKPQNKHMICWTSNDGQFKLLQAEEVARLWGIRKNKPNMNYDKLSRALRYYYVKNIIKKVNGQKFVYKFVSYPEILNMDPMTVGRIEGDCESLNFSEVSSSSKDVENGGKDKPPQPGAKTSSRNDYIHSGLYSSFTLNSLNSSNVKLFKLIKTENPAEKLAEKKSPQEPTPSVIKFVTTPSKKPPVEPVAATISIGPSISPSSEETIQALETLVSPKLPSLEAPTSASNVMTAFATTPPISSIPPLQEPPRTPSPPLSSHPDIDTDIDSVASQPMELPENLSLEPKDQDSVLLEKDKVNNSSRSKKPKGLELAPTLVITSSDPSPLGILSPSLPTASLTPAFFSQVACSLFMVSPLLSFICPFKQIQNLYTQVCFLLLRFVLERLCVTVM
Outline: as §1

[16] = molecular target: T10, ETV2 (Homo sapiens, UniProt O00321 1-342); settings: protein: recombinant; tags: N-terminal GST; dsDNA, one strand shown
T10 sequence: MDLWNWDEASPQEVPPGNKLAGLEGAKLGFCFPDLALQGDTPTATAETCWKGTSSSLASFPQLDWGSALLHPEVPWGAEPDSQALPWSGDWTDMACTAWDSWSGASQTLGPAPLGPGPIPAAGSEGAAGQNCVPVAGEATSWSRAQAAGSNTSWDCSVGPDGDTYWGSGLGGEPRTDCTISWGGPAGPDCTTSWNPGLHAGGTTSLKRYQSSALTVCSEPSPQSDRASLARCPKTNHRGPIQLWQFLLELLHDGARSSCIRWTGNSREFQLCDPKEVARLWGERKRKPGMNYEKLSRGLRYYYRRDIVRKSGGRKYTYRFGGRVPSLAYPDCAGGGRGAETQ
Outline: as §1

[17] = molecular target: CRX (Homo sapiens, UniProt O43186 1-299); settings: protein: recombinant; tags: N-terminal GST; dsDNA, one strand shown
Outline: as §1

[18] = molecular target: ETV1 (Homo sapiens, UniProt P50549 1-477); settings: protein: recombinant; tags: N-terminal GST; dsDNA, one strand shown
Outline: as §1

HSF1, sequence (Q00613 whole entry): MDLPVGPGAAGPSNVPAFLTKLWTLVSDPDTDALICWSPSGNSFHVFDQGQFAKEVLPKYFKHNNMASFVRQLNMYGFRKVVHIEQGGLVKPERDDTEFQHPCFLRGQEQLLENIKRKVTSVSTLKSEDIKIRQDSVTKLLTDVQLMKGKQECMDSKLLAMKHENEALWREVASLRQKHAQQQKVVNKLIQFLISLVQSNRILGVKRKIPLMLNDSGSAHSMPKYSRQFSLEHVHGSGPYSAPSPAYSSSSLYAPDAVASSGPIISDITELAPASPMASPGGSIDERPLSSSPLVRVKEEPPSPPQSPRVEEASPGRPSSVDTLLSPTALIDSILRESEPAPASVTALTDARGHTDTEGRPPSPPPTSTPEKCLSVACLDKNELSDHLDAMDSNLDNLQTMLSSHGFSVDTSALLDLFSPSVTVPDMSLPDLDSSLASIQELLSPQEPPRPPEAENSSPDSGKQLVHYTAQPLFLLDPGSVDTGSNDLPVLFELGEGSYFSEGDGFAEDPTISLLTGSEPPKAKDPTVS
CRX, sequence (O43186 whole entry): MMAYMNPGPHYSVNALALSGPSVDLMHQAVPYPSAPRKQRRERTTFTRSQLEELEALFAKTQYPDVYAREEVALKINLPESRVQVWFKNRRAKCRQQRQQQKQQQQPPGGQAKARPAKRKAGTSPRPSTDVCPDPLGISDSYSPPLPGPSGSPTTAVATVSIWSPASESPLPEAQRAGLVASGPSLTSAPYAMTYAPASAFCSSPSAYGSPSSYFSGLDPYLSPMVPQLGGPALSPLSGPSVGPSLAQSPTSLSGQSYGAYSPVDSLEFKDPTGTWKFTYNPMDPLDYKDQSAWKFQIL
ETV5, sequence (P41161 whole entry): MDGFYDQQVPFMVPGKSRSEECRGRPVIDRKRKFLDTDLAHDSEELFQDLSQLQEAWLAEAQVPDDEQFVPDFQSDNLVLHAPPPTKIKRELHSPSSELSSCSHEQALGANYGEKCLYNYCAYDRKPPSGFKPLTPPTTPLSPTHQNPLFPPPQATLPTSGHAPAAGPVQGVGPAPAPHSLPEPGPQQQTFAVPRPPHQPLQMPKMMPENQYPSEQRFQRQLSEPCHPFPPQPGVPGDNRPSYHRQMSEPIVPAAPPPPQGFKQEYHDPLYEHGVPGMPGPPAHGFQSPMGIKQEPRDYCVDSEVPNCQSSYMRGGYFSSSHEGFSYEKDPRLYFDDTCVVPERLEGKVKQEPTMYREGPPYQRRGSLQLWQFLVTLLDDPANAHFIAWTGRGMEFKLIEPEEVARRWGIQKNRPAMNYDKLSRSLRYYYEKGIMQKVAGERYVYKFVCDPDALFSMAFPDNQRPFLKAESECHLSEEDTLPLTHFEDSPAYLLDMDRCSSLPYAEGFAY
ETV1, sequence (P50549 whole entry): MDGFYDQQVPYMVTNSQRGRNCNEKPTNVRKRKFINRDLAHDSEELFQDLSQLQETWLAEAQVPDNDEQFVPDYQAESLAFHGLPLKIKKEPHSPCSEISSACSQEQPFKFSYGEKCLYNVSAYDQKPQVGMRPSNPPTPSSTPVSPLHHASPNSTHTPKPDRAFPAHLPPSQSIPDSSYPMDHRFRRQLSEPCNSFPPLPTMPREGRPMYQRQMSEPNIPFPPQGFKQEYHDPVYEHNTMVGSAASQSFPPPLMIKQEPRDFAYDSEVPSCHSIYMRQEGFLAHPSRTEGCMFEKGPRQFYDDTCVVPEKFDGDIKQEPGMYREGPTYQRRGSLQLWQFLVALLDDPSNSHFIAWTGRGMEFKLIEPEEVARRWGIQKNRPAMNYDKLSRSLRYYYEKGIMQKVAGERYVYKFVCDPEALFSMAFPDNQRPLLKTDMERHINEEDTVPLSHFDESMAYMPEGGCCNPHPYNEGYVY
SPIB, sequence (Q01892 whole entry): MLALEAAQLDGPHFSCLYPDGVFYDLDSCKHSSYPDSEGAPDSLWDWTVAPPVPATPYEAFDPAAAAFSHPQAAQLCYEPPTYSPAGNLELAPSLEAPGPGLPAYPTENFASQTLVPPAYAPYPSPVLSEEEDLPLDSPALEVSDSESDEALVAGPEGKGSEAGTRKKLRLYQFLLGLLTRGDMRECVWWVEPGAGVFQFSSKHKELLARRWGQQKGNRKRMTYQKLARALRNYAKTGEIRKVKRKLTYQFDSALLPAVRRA
ELF4, sequence (Q99607 whole entry): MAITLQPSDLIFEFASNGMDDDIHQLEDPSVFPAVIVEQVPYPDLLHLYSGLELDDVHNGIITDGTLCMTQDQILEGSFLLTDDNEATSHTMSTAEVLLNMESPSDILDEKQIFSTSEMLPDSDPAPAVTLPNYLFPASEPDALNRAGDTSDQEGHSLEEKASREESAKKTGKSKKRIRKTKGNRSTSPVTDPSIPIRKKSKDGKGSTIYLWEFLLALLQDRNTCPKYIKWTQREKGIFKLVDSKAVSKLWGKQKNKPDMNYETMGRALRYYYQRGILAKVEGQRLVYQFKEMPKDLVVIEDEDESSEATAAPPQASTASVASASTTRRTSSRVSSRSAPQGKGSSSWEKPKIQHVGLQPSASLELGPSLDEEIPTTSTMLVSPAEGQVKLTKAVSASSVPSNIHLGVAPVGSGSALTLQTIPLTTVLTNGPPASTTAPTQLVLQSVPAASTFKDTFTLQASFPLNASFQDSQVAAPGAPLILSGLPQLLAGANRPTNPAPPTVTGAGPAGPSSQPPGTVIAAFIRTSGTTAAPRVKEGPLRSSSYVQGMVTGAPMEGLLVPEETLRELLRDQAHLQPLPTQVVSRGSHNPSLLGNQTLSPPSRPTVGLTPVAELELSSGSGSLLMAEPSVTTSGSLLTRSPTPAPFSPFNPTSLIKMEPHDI
ELF1, sequence (P32519 whole entry): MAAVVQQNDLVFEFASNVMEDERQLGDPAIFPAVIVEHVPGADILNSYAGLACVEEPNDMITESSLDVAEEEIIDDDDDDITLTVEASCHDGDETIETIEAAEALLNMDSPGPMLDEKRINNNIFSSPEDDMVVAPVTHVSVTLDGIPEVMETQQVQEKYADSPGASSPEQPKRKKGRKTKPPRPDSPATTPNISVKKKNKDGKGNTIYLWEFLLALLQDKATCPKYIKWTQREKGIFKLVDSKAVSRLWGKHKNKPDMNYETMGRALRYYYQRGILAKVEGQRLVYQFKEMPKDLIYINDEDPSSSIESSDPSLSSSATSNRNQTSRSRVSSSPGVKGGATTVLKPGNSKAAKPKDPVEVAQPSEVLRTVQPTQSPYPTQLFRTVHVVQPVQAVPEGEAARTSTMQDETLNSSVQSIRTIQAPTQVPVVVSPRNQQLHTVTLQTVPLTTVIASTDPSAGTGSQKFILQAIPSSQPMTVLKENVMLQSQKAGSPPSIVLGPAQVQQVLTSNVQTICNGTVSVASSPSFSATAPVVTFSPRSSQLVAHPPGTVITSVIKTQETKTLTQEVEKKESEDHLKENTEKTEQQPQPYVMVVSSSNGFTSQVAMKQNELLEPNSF

Sequence: TTATCA
- binding signal [1]: 1.16 fold enrichment (6-mer frequency, TF over GST control)
- binding signal [2]: 1.15 fold enrichment (6-mer frequency, TF over GST control)
- binding signal [3]: 1.05 fold enrichment (6-mer frequency, TF over GST control)
- binding signal [4]: 1.06 fold enrichment (6-mer frequency, TF over GST control)
- binding signal [5]: 1.15 fold enrichment (6-mer frequency, TF over GST control)
- binding signal [6]: 1.02 fold enrichment (6-mer frequency, TF over GST control)
- binding signal [7]: 1.09 fold enrichment (6-mer frequency, TF over GST control)
- binding signal [8]: 1.1 fold enrichment (6-mer frequency, TF over GST control)
- binding signal [9]: 1.17 fold enrichment (6-mer frequency, TF over GST control)
- binding signal [10]: 1.06 fold enrichment (6-mer frequency, TF over GST control)
- binding signal [11]: 1.05 fold enrichment (6-mer frequency, TF over GST control)
- binding signal [12]: 1.44 fold enrichment (6-mer frequency, TF over GST control)
- binding signal [13]: 1.12 fold enrichment (6-mer frequency, TF over GST control)
- binding signal [14]: 1.08 fold enrichment (6-mer frequency, TF over GST control)
- binding signal [15]: 1.2 fold enrichment (6-mer frequency, TF over GST control)
- binding signal [16]: 1.13 fold enrichment (6-mer frequency, TF over GST control)
- binding signal [17]: 2.19 fold enrichment (6-mer frequency, TF over GST control)
- binding signal [18]: 1.06 fold enrichment (6-mer frequency, TF over GST control)
